Results as given in the supplement of paper PMC7801607.

Tests used:
CHO = test: % viability of CHO cells (MTT); higher = less toxic; conditions: 48 h
How it was run: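 Viability was given as a percentage of untreated cells and measured colorimetrically by the tetrazolium (MTT) assay. Before this, CHO cells at 10^6 cells/well in 200 µL attached overnight, then received fresh medium containing compound at 2 or 20 µM for 48 h.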

HepG2-A16-CD81 = test: % inhibition of HepG2 viability (CellTiter-Glo); higher = more toxic; conditions: 5 µM
[1] = tested on: Plasmodium falciparum NF54 stage IV/V gametocytes; test: % inhibition of gametocyte viability (PrestoBlue); higher = more inhibition; conditions: 48 h
How it was run: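 Values are percent inhibition of gametocyte viability, normalised to vehicle and kill controls in a single run. Stage IV/V NF54 gametocytes (2% gametocytaemia, 5% haematocrit, 100 µL/well) were held with compound at 1 or 5 µM for 48 h at 37 °C, stationary and hypoxic. Viability was read as 612 nm fluorescence on 70 µL of supernatant after a 2 h incubation with 10 µL PrestoBlue.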

[2] = tested on: Plasmodium falciparum NF54 asexual blood stage; test: % inhibition of asexual blood stage proliferation (pLDH); higher = more inhibition; conditions: 72 h
How it was run: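 Using 96-well plates, the screen was run twice on separate occasions with Plasmodium falciparum NF54 ring-stage cultures at 1% haematocrit and 2% parasitaemia. Each culture was exposed to compound at 2 or 20 µM for 72 h at 37 °C under a gas mix of 4% CO2, 3% O2 and 93% N2. After incubation, the parasite lactate dehydrogenase assay was read colorimetrically at 620 nm. From this readout, percent inhibition of asexual proliferation was derived against control wells.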

[3] = tested on: Plasmodium falciparum NF54 stage IV/V gametocytes; test: % inhibition of gametocyte viability (ATP bioluminescence); higher = more inhibition; conditions: 24 h
How it was run: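 Viability of stage IV/V NF54 gametocytes is given as percent inhibition, normalised to control wells in a single run. Gametocytes enriched on density gradients were seeded at 30,000 per well in 96-well plates with compound at 1 or 5 µM and held at 37 °C for 24 h. ATP was then read with the Promega BacTiter Glo bioluminescence system.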

[4] = tested on: Plasmodium falciparum NF54 stage IV/V gametocytes; test: % inhibition of gametocyte viability (luciferase reporter); higher = more inhibition; conditions: 48 h
How it was run: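 Percent inhibition came from luminescence and was normalised to controls in a single run. Gametocytes (stage IV/V, NF54-Pfs16-GFP-Luc line, 2% gametocytaemia, 2% haematocrit) were treated with compound at 1 or 5 µM and incubated for 48 h at 37 °C without agitation under hypoxia. Readings used 30 µL lysate with 30 µL Promega luciferin substrate on a GloMax-Multi+ reader, integrating for 10 s.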

[5] = tested on: Plasmodium berghei ANKA liver stage in HepG2-A16-CD81; test: % inhibition of liver stage parasite viability (luciferase); higher = more inhibition; conditions: 5 µM; 48 h
Description: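 Single-concentration screen of the MMV Pandemic Response Box. P. falciparum NF54 asexual blood stages: pLDH assay, 72 h at 37 °C, 2 and 20 µM, n=2. Stage IV/V gametocytes (NF54): luciferase reporter (NF54-Pfs16-GFP-Luc, 48 h), ATP bioluminescence (24 h) and PrestoBlue (48 h) at 1 and 5 µM, n=1. P. berghei liver stage (luciferase in HepG2-A16-CD81, 48 h post infection) at 5 µM, n=4. All normalised to DMSO and kill controls as % inhibition.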
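For % inhibition of HepG2 viability (CellTiter-Glo) in this document: HepG2-A16-CD81 hepatoma cells plated as in the liver-stage assay but without sporozoites, with DMSO wells as negative and 25 µM puromycin as positive control.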

Structure (SMILES) | % viability of CHO cells (CHO; 2 µM) | % viability of CHO cells (CHO; 20 µM) | % inhibition of HepG2 viability (HepG2-A16-CD81) | % inhibition of gametocyte viability ([1]; 1 µM) | % inhibition of gametocyte viability ([1]; 5 µM) | % inhibition of asexual blood stage proliferation ([2]; 2 µM) | % inhibition of asexual blood stage proliferation ([2]; 20 µM) | % inhibition of gametocyte viability ([3]; 1 µM) | % inhibition of gametocyte viability ([3]; 5 µM) | % inhibition of gametocyte viability ([4]; 1 µM) | % inhibition of gametocyte viability ([4]; 5 µM) | % inhibition of liver stage parasite viability [5]
Cc1onc(-c2ccccc2Cl)c1C(=O)N[C@@H]1C(=O)N2[C@@H]1SC(C)(C)[C@@H]2C(=O)O | 126% | 143% | -1.54% | < 0% | 30.1% | 8.35% | -0.0824% | < 0% | < 0% | < 0% | 7.91% | 17.1%
COc1ccc(NC(=O)CC2Sc3ncnn3C2=O)cc1 (centres undefined) | 99.9% | -0.591% | 10.8% | < 0% | 2.6% | 29.9% | 26.3% | 0.572% | 16.9% | < 0% | 15.3% | 34.5%
CCCCCCC1c2ccc(O)cc2Oc2cc(O)ccc21 | 80.1% | 49.3% | 11.4% | 5.99% | < 0% | -7.32% | 12.9% | 4.64% | 15.4% | < 0% | < 0% | 42.4%
COc1cc(Cc2cnc(N)nc2N)c2c(c1OC)OC(C1CC1)C=C2 (centres undefined) | 103% | 67.7% | -4.44% | 36.3% | 6.68% | 13% | 34% | 1.06% | < 0% | 35.9% | 1.69% | 56.5%
COc1ccc2nc(-c3ccccc3)cc(O)c2c1 | 85.4% | 80.2% | 6.13% | < 0% | 7.99% | 66.9% | 94.3% | 29.5% | 13.5% | < 0% | 8.89% | 78.6%
Nc1nc(=O)c(Br)c(-c2cccc(Cl)c2)[nH]1 | 102% | 109% | 6.4% | 9.16% | 21% | 18.2% | 68.9% | 4.05% | < 0% | < 0% | 5.01% | -7.9%
O=C(Nc1ccccc1)N(Cc1cc(Br)ccc1O)c1ccc(F)cc1 | 99.5% | 61.3% | -2.44% | 27.2% | 8.98% | 6.3% | 14.7% | < 0% | < 0% | < 0% | < 0% | 17.9%
CCCCc1ccc(-c2nc(C)c(C(=O)OC)s2)cc1 | 113% | 102% | 0.116% | 5.41% | 22.1% | 36.8% | 59.2% | < 0% | < 0% | < 0% | < 0% | -103%
O=P(O)(O)C(CCCc1cccc(Oc2ccccc2)c1)S(=O)(=O)O (centres undefined) | 113% | 109% | -5.33% | 12.4% | 30.6% | 34.7% | 69.9% | < 0% | < 0% | < 0% | 3% | 9.62%
Cc1cc(CCOc2c(C)cc(-c3nnn(C)n3)cc2C)on1 | 100% | 105% | -1.96% | 26.4% | 21.8% | 12.7% | 31% | < 0% | < 0% | 4.37% | 32.2% | 33.8%
COc1nc2ccc(Br)cc2cc1[C@@H](c1ccccc1)[C@@](O)(CCN(C)C)c1cccc2ccccc12 | 107% | 140% | -0.302% | < 0% | < 0% | 82.9% | 101% | < 0% | 49.3% | 14.4% | 19.2% | 31.1%
CCOc1ccc(C(=O)NCCc2ccccc2)cc1 | 119% | 77.8% | 1.88% | 31.4% | 70.5% | 34% | 76.1% | 6.61% | < 0% | < 0% | 64.1% | -19.9%
CCC[C@@H]1C[C@@H](C(=O)N[C@@H]([C@H]2O[C@H](SC)[C@H](O)[C@@H](O)[C@H]2O)[C@H](C)Cl)N(C)C1 | 89.5% | 103% | 5.96% | 10.3% | 24.2% | 72.9% | 93.2% | < 0% | 1.18% | < 0% | < 0% | 92.2%
Nc1nc(N)c2c(Sc3ccccc3)cccc2n1 | 107% | 100% | 13.7% | < 0% | 4.25% | 47.8% | 77.9% | < 0% | 2.83% | < 0% | < 0% | 48.9%
Cc1c(N)cccc1Cn1ccc(OCCc2cccs2)cc1=O | 240% | 54.9% | 5.54% | < 0% | < 0% | 6.4% | 22.2% | 0.516% | < 0% | < 0% | < 0% | 17%
CCCCCCCCCN1C[C@@H](O)[C@H](O)[C@@H](O)[C@@H]1CO | 94.1% | 58.9% | 4.62% | < 0% | 3.2% | 38.4% | 25.3% | < 0% | < 0% | 2.02% | 2.49% | -1.14%
CC(C)Oc1ccc(-c2nc(-c3cccc4c3CC[C@@H]4NCCO)no2)cc1C#N | 113% | 117% | -1.14% | 16.7% | 7.83% | 78.4% | 87.9% | 14.3% | 84.7% | < 0% | < 0% | 21.6%
O=C(NCc1ncc(C(F)(F)F)cc1Cl)c1c(Cl)cccc1Cl | 91.7% | 72.6% | 2.83% | < 0% | 3.98% | 18.8% | 1.98% | < 0% | < 0% | < 0% | < 0% | 34.7%
O=C(Cc1ccccc1F)Nc1nc2ccccc2[nH]1 | 104% | 87.3% | 7.61% | 5.47% | 21.8% | 37.1% | 29.8% | < 0% | < 0% | < 0% | < 0% | -7.69%
O=C(CP(=O)(O)O)NCCc1cccc(Oc2ccccc2)c1 | 108% | 84.2% | 0.91% | 16.8% | 19.8% | 30.7% | 29.5% | 2.33% | < 0% | < 0% | < 0% | 27.3%
CC(C)N(c1cc(-c2ccccc2)sc1C(=O)O)C(=O)[C@H]1CC[C@H](C)CC1 | 91.8% | 103% | -2.07% | 18.3% | 14.3% | 28.8% | 44.9% | 4.36% | < 0% | 4.34% | < 0% | 20.5%
O=C(CC1Sc2ncnn2C1=O)Nc1ccc(Br)cc1 (centres undefined) | 100% | 102% | -3.25% | 20.1% | 9.94% | 24.1% | 42.2% | 8.79% | 43.5% | < 0% | 1.92% | 20.8%
